# The OligoGym collection
# Target: LIPA
# Test: pooled miR-30 sensor sort-seq; sequence = guide strand
# Conditions: shRNA
# Further: reference of the scale not given here.
row,Sequence,sensor-assay potency score (higher = more potent)
1,TACAAAGTAGTATTCGCCCTGC,-0.272
2,TTCAGTATGACATGAGTGCAAA,-1.31
3,TATATCCATCTTCTGTCTCAAC,-1.24
4,TTAACCATTAACAAGCATTGTA,0.00545
5,TTGACGTCGTAGACATCTGCAA,-0.272
6,TTACAAAGTAGTATTCGCCCTG,0.166
7,ATCTTCTGTCTCAACTAGGTAT,-0.881
8,TTGACTATGCACCTGCTGCAGG,-0.688
9,TATGACATGAGTGCAAACGTGG,-0.073
10,TTTGTCTCCAAATAAGTCCTTA,-0.0541

# Target: LIPK
# Test: as above
# Conditions: shRNA
row,Sequence,sensor-assay potency score (higher = more potent)
1,TAGCTTTCGATTGCACACTTTG,-1.01
2,TTGTTGTAACATCATACTCTTC,-0.891
3,TATTGCTGTTGGAACTTCCATC,-0.879
4,TATTTAACTGTGACAACTGGAG,-0.414
5,TTTGTCACCAAACAACACCTTA,-0.763
6,TTCCTTTCTTGTCATAACCATA,-1.36
7,TAGGTCTTGGTAAATTTCCTGA,-0.456
8,TAATGTTGTATAAAGGAGGTGT,0.558
9,TTTCTTGTCATAACCATACATA,-0.84
10,AACACCTTAACTACTCGCCTGG,-0.456
11,TATCTTAATCTTTTTAGCCAGT,-0.586
12,TTGTAGTGTGGAATCAGCTTGT,0.39

# Target: LITAF
# Test: as above
# Conditions: shRNA
row,Sequence,sensor-assay potency score (higher = more potent)
1,ACAGTAATGGTCCACGTCCTGC,-1.32
2,TAACAGCCACTGTCTCTTCATA,-1.19
3,TGACTCACGATCATCTTGTTGC,-0.0822
4,TTATAGGACAGCTGACTCACGA,0.0157
5,TAATGGTCCACGTCCTGCAGGG,-0.698
6,TTAACAGCCACTGTCTCTTCAT,-0.139
7,TTGCAGGAAGGACAACACATTT,-1.76
8,TAATTGGATTGTTATTGGGGAT,-0.833
9,TAACTGTTAACAGCCACTGTCT,-0.461
10,TATAGGACAGCTGACTCACGAT,-0.462
11,ATAACTGTTAACAGCCACTGTC,-0.861
12,AATAACTGTTAACAGCCACTGT,-0.0828

# Target: LMO4
# Test: as above
# Conditions: shRNA
row,Sequence,sensor-assay potency score (higher = more potent)
1,TTAAGATGATACACATTGCCTT,-0.509
2,TTGGTGTAACAGGACGTGCCGA,-0.708
3,TCACTCGCAGGAATCGACTGTC,0.214
4,TGGTGTAACAGGACGTGCCGAT,-0.601
5,TTCACTCGCAGGAATCGACTGT,0.156
6,TAAGATGATACACATTGCCTTG,-0.884
